Records with an inconclusive call do not appear. Where a structure was tested more than once in an assay, its records may differ in their call. Activity calls are given as the source filed them. How the source made its calls: active means hit-call score of the fitted dose curve at least 0.9, where 1 is the maximum; inconclusive means response in the unintended direction; inactive means score below 0.9.

From PubChem BioAssay (EPA / NIEHS) come the findings set out here.

Sequence of human RAR-related Orphan Receptor gamma (RORg), RORC (gene 6097) (P51449 whole entry, looked up): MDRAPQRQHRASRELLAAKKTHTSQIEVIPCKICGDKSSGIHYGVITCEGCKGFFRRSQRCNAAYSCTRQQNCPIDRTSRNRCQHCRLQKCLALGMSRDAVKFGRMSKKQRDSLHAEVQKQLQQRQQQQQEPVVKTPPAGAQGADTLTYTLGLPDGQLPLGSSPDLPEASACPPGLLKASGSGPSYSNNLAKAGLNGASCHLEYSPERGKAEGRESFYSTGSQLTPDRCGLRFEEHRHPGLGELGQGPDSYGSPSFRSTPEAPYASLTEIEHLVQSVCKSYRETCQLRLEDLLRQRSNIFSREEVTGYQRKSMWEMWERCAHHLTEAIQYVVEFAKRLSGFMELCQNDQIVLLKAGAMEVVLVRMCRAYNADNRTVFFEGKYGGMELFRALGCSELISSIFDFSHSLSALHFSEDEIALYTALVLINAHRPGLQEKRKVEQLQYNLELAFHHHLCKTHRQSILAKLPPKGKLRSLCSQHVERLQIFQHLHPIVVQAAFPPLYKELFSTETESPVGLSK

This assay concerns the target human RAR-related Orphan Receptor gamma (RORg), RORC (gene 6097) (UniProt P51449). The assay is described as follows: ATG_RORg_TRANS: Attagene TRANS-FACTORIAL HepG2 Assay for human RAR-related Orphan Receptor gamma (RORg) (AID 2283011).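 On AC50: potency for induction of reporter transcripts above DMSO so activators.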 How it is done:
ATG_TRANS is a cell-based, multiplexed-readout assay that uses HepG2, a human liver cell line, with measurements taken at 24 hours after chemical dosing in a 24-well plate.ATG_RORg_TRANS is one of 30 assay component(s) measured or calculated from the ATG_TRANS assay. It is designed to make measurements of mRNA induction, a form of inducible reporter, as detected with fluorescence intensity signals by Reverse transcription polymerase chain reaction (RT-PCR) and Capillary electrophoresis technology.Data from the assay component ATG_RORg_TRANS was analyzed into 1 assay endpoint. This assay endpoint, ATG_RORg_TRANS, was analyzed in the positive analysis fitting direction relative to DMSO as the negative control and baseline of activity. Using a type of inducible reporter, measures of mRNA for gain-of-signal activity can be used to understand the reporter gene at the transcription factor-level as they relate to the gene RORC. Furthermore, this assay endpoint can be referred to as a primary readout, because this assay has produced multiple assay endpoints where this one serves a reporter gene function. To generalize the intended target to other relatable targets, this assay endpoint is annotated to the nuclear receptor intended target family, where the subfamily is orphan.
Human liver HepG2 cells are transiently transfected with multiple reporter transcription units (MRTUs) in 6-well plates using FuGene 6 reagent (Roche; 3 ml FuGene/1 mg DNA). The MRTU constructs are regulated by a cis-regulating element (promoter). […] A major difference between the CIS and TRANS system is that in CIS activities of endogenous TFs are measured, whereas the TRANS assay evaluates changes in activities of exogenous, chimeric NR-Gal4 proteins. […] At the end of 24 hour incubation, total RNA was isolated using TriZol reagent (Invitrogen). The isolated RNA is then reverse-transcribed using oligo(dT) primer and Mo-MLV reverse transcriptase (Invitrogen) with DNAse I (Ambion) treatment for 30 min. The one-tenth of the produced cDNA was amplified by PCR using Taq DNA polymerase (Invitrogen) and two reporter sequence-specific primers. The PCR products were fluorescently labeled by primer extension with 6-arboxyfluorescein (6-FAM) 5'-labeled reporter sequence-specific primer (2 min at 95 C, 20 s at 68 C and 10 min at 72 C) and these products were digested with 5U of HpaI (New England Biolabs) for 2h at 37 C. The fragments were purified using Qiaquick PCR columns (Qiagen), analyzed on an ABI 3130xL genetic analyzer (Applied Biosystems) with peak positions identified by using a set of X-rhodamine (ROX)-labeled MapMarker1000 molecular weight standards (BioVentures). The raw capillary electrophoresis data was processed using Attagraph software (Attagene).
As to `CO[C@H]1/C=C/O[C@@]2(C)Oc3c(C)c(O)c4c(O)c(c(/C=N/N5CCN(C)CC5)c(O)c4c3C2=O)NC(=O)/C(C)=C\C=C\[C@H](C)[C@H](O)[C@@H](C)[C@@H](O)[C@@H](C)[C@H](OC(C)=O)[C@@H]1C`, the compound was called inactive. Consider `O=C1O[C@H]([C@@H](O)CO)C(O)=C1O`, for which the compound was classed as inactive. On to `CN1C(=O)CC[C@H]1c1cccnc1`, for which the call was inactive. On to `Cc1cccc2ccccc12`, for which the outcome was inactive. Turning to `O=C(OCCCCCCOC(=O)c1ccccc1)c1ccccc1`, the call was inactive. Turning to `CCCCCCCCCCCCO`, the result was inactive. Turning to `O=C(O)c1ccccc1C(=O)OCc1ccccc1`, the compound was classed as inactive. On the same count and under the same terms, to `O=C(O)c1ccccc1-n1cc(C(=O)O)c(=O)c2cc(Nc3c(F)cc(F)cc3Cl)c(Cl)cc21` belongs “inactive”. By AC50 is commonly meant the midpoint of the concentration-response curve, whichever way the signal moves. Regarding `CCCCCCCCCCCO`, the AC50 is 159 µM (active). As for `O=C(O)Cc1cc(I)c(Oc2ccc(O)c(I)c2)c(I)c1`, the call was inactive. As for `NCc1cccc(C2CCN(C(=O)c3ccc(C#Cc4ccccc4F)o3)CC2)c1`, the compound was classed as inactive. Turning to `C[C@]12CC[C@@H]3c4ccc(O)cc4CC[C@H]3[C@@H]1CC[C@H]2O`, the compound was classed as inactive. Same read-out and setting: as for `Cc1ncc(CO)c(CO)c1O`, the entry is “inactive”; as for `Cc1ccc(C(C)C)cc1`, “inactive”.

With `CCO[Si](CCCNC(N)=O)(OCC)OCC`, the result was inactive. In the case of `OC12N=C(c3ccccc3)SC1Cc1cc(Cl)ccc12` (stereo not drawn), the compound was called inactive.

For the compound `O=c1c(-c2ccc(O)cc2)coc2cc(O)cc(O)c12`, the outcome was inactive and the AC50 is 26.5 µM (active). On to `O=C(O)Cn1c(=O)n(Cc2ccc(Br)cc2F)c(=O)c2ccc(Cl)cc21`, for which the outcome was inactive. For `COc1cc(C(=O)NC2CCN(C)CC2)ccc1Nc1ncc2c(n1)N(C1CCCC1)CC(F)(F)C(=O)N2C`, the compound was called inactive.

With `c1ccc2ccccc2c1`, the result was inactive. As for `O=c1[nH]sc2ccccc12`, the call was inactive. On to `Oc1ccccc1`, for which the outcome was inactive.

Consider `O=C1CCC(C2CCCCC2)CC1`, for which the compound was called inactive. As for `CC(O)CC(C)(C)O` (stereo not drawn), the compound was classed as inactive.

Take `Cc1cc2c(cc1C(F)(F)F)N(C(=O)Nc1ccc(Oc3cccnc3C)nc1)CC2`: the outcome was inactive. Same read-out and setting: to `CC(C)(O)c1ccc(CNC(=O)c2cccnc2Oc2ccc3nonc3c2)cc1` belongs “inactive”; to `Clc1cc(Cl)c2c(c1)N=C1CCCCCN1C2`, “inactive”.

As to `CC(=O)N1CCN(c2ccc(OC[C@H]3CO[C@](Cn4ccnc4)(c4ccc(Cl)cc4Cl)O3)cc2)CC1`, the result was inactive. Consider `CN(C[C@@H](CC[N+]12CCC(C3CCCCC3)(CC1)CC2)c1ccc(Cl)c(Cl)c1)C(=O)c1cc(C(F)(F)F)cc(C(F)(F)F)c1`, for which the result was inactive. The same measure, in the same setting: to `O=C1c2ccccc2C(=O)N1CCc1noc(-c2ccc(CN3CCCCCC3)s2)n1` belongs “inactive”; to `O=CCCCC=O`, “inactive”. Still for that read-out and setting: as for `CCCC(=O)OCCC(C)C`, the entry is “inactive”.
